# According to the OligoGym collection:
# Molecular target: C19orf26
# Assay: pooled miR-30 sensor sort-seq; sequence = guide strand
# Conditions: shRNA
# Also: reference of the scale not given here.
row,Sequence,sensor-assay potency score (higher = more potent)
1,TTCGGTCTCCGCATCCTGGCAC,-0.126
2,TTCTTGACCTTGAAATAGGGGC,-0.421
3,TCGCCTGAGTCACACTCGTGGA,-1.57
4,TCGTGGATGGTGACAATCTTGA,-1.35
5,TTGTCCTGCGTCTTGCGGCTCT,-0.61
6,TTGTCCAGGTAGGTGGTGGTGG,-0.893
7,TTGACCTTGAAATAGGGGCTGG,-0.605
8,TCATTGAAGGAGACCCGGCGGC,-0.71
9,TGAGTCACACTCGTGGATGGTG,-0.617

# Molecular target: C19orf33
# Assay: as above
# Conditions: shRNA
row,Sequence,sensor-assay potency score (higher = more potent)
1,TCCGTGTCCGAATCGCTGGAGC,-1.74
2,ACATCCGTGTCCGAATCGCTGG,-1.43
3,TCCGAATCGCTGGAGCTGCTGC,-0.94
4,ATCCGTGTCCGAATCGCTGGAG,-0.418
5,TGAGCTTGGGATCTCCCCCGTG,-0.899
6,TTCTCCTTCTTCTTCACTTTGG,-0.173
7,TCTCCTTCTTCTTCACTTTGGG,-0.407
8,TCTCGTGCTGCTTGGAGCCAGC,-1.2
9,TTCTTCTTCACTTTGGGCTTCT,0.272
10,AAGAGCTGTGGTGTCCTTGCTT,0.114
11,TTCACTTTGGGCTTCTTGGCCT,-0.157
12,AACTTTGTGGGGACTGAGCTTG,-0.364

# Molecular target: C19orf43
# Assay: as above
# Conditions: shRNA
row,Sequence,sensor-assay potency score (higher = more potent)
1,AACAGCTCCAGGAAGCTGCCGT,-0.55
2,TAATACCTCATCCTCCGTCTTC,-0.695
3,TTTATCATCGTCACCGCACTGG,0.198
4,TAAATAGTTATGTACATCGCAG,-0.74
5,TACTTGTTAATACCTCATCCTC,-0.735
6,TTGAACAGCTCCAGGAAGCTGC,-0.652
7,TGTTCTATGAAGTCTCACGAGG,-1.02
8,TTGAGGGCTAGTTTGTTCCCGC,-0.869
9,ATCATCGTCACCGCACTGGTGA,-0.305
10,TTGGCTACTATTCCCGTCTTGA,0.118
11,TTGGCGAACAAGTTCACGCCGC,-0.437
12,TTATCATCGTCACCGCACTGGT,-1.04

# Molecular target: C19orf48
# Assay: as above
# Conditions: shRNA
row,Sequence,sensor-assay potency score (higher = more potent)
1,TTGGGTCCCAGCATGAGCCTGG,-0.0945
2,TAGGCCTGGTCACAATAGGGAA,-1.64
3,AAGTCCTTGTGCACTGGGTTGG,-0.738
4,TTGTGCACTGGGTTGGGTCCCA,-0.4
5,TCCTTGTGCACTGGGTTGGGTC,-1.63
6,TTCTGGCCTGCTTCACCCCTGG,-0.772
7,TCTCCTGGGTGTGTGGCTCAGC,-0.768
